Six molecules from PubChem BioAssay (NCI) can be followed below.

Where “and” joins values, the source holds several entries; their conditions need not be identical. Equal values may be shown once. This is part of a sample that, as a whole, favours compounds with a hit. Of some 83,000 tested, about 20% had one in any assay.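 Results are percent growth after 48 hours of single-concentration exposure. 100 means growth as in untreated cells, lower positive values show inhibition; negative values down to -100 show cell death.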 Calls of active or inactive are those of the source. How the source made its calls: active means growth percent below 10; inactive means the rest.

Test systems include MOLT-4 leukemia; SR leukemia; RPMI-8226 leukemia; OVCAR-8 ovarian; OVCAR-5 ovarian; OVCAR-4 ovarian; SK-OV-3 ovarian; IGROV1 ovarian; OVCAR-3 ovarian; HS 578T breast; NCI/ADR-RES ovarian; T-47D breast; BT-549 breast; MDA-MB-435 melanoma; SW-620 colon; MCF7 breast; HCT-116 colon; HCC-2998 colon; KM12 colon.
Assay in all cases: NCI-60 one-dose screen, 48 h (100 = growth as untreated, 0 = no growth, -100 = all killed)
Holding throughout (conditions): 10 µM unless noted

As for `O=c1[nH]c(=O)[nH]c(=O)[nH]1`, the growth is 80.8% (inactive) in the test on MOLT-4 leukemia; 104% (inactive) with SR leukemia; 60.1% (inactive) in the test with RPMI-8226 leukemia; 106% (inactive) in the test on OVCAR-8 ovarian; 103% (inactive) with OVCAR-5 ovarian; 119% (inactive) in the test with OVCAR-4 ovarian. In addition, the growth in the test with SK-OV-3 ovarian was 110% (inactive); in the test on IGROV1 ovarian, 68.2% (inactive); in the test on OVCAR-3 ovarian it was 119% (inactive); with HS 578T breast, 95.7% (inactive); in the test with NCI/ADR-RES ovarian it was 102% (inactive); with T-47D breast, 102% (inactive). Besides, the growth was 145% (inactive) with BT-549 breast; 114% (inactive) in the test on MDA-MB-435 melanoma; 108% (inactive) in the test on SW-620 colon; 97.1% (inactive) with MCF7 breast; 97.2% (inactive) in the test with HCT-116 colon; 117% (inactive) in the test on HCC-2998 colon. Further, the growth in the test on KM12 colon is 107% (inactive).
`ClCc1ccc(Cl)c(Cl)c1`: the growth in the test with MOLT-4 leukemia was 105% (inactive); in the test on SR leukemia it was 101% (inactive); in the test with RPMI-8226 leukemia it was 109% (inactive); in the test on OVCAR-8 ovarian, 104% (inactive); in the test with OVCAR-5 ovarian, 98.7% (inactive); in the test on OVCAR-4 ovarian it was 106% (inactive). For the same molecule, the growth in the test on SK-OV-3 ovarian was 106% (inactive); in the test on IGROV1 ovarian it was 94.7% (inactive); with OVCAR-3 ovarian, 114% (inactive); with HS 578T breast, 103% (inactive); in the test on NCI/ADR-RES ovarian, 106% (inactive); in the test on T-47D breast, 106% (inactive). In addition, the growth in the test with BT-549 breast was 104% (inactive); with MDA-MB-435 melanoma, 106% (inactive); with SW-620 colon it was 97% (inactive); with MCF7 breast, 97.2% (inactive); in the test on HCT-116 colon, 96.1% (inactive); with HCC-2998 colon, 103% (inactive). In the test on KM12 colon, the growth is 104% (inactive).
As for `CCOC(=O)c1cncn1C(C)c1ccccc1` (centres undefined), the growth in the test with MOLT-4 leukemia is 94.5% (inactive); with SR leukemia, 90.2% (inactive); with RPMI-8226 leukemia, 105% (inactive); in the test on OVCAR-8 ovarian, 102% (inactive); in the test with OVCAR-5 ovarian, 105% (inactive); in the test with OVCAR-4 ovarian it was 109% (inactive). The growth with SK-OV-3 ovarian was 103% (inactive); in the test on IGROV1 ovarian, 107% (inactive); in the test on OVCAR-3 ovarian, 109% (inactive); with HS 578T breast, 97.2% (inactive); in the test with NCI/ADR-RES ovarian, 109% (inactive); in the test on T-47D breast, 105% (inactive). Besides, the growth with BT-549 breast was 100% (inactive); with MDA-MB-435 melanoma, 108% (inactive); in the test on SW-620 colon, 115% (inactive); in the test with MCF7 breast, 114% (inactive); in the test on HCT-116 colon, 106% (inactive); in the test with HCC-2998 colon, 118% (inactive). In addition, the growth in the test on KM12 colon was 104% (inactive).
In the case of `COc1cc2c(c(OC)c1OC)-c1ccc(O)cc1[C@@H](NC(C)=O)CC2`, the growth with MOLT-4 leukemia is 34.5% (inactive) and -8.23% (active); with SR leukemia, 15.1% (inactive) and -4.87% (active); in the test with RPMI-8226 leukemia, 25% (inactive) and -17.7% (active); in the test on OVCAR-8 ovarian it was 15.7% (inactive) and 11.1% (inactive); in the test with OVCAR-5 ovarian, 33.2% (inactive) and 41.1% (inactive); in the test on OVCAR-4 ovarian, 19.3% (inactive). The growth with SK-OV-3 ovarian was 8.01% (active) and 6.47% (active); in the test on IGROV1 ovarian, -24.2% (active) and 8.32% (active); with OVCAR-3 ovarian it was -39.1% (active) and -30.9% (active); in the test with HS 578T breast, 50.4% (inactive) and 29.5% (inactive); with NCI/ADR-RES ovarian, 11.1% (inactive) and -2.64% (active); in the test on T-47D breast, 56.4% (inactive) and 64% (inactive). The growth is 8.27% (active) in the test with BT-549 breast; -27.7% (active) and -47.4% (active) in the test on MDA-MB-435 melanoma; 21.9% (inactive) and 20.7% (inactive) in the test with SW-620 colon; 15.1% (inactive) and 6.46% (active) in the test on MCF7 breast; 6.62% (active) and 4.98% (active) with HCT-116 colon; 11.5% (inactive) and 8.19% (active) with HCC-2998 colon. For the same molecule, the growth in the test on KM12 colon is -17.3% (active) and -32.3% (active).
Turning to `COc1cc2c(cc1OC)[C@@H]1C(=O)c3ccc4c(c3O[C@@H]1CO2)C[C@H](C(C)C)O4`, the growth in the test on MOLT-4 leukemia is 37% (inactive); in the test with SR leukemia, 9.36% (active); with RPMI-8226 leukemia, -9.79% (active); in the test on OVCAR-8 ovarian it was 54.7% (inactive); in the test on OVCAR-5 ovarian, 93.7% (inactive); in the test with OVCAR-4 ovarian, 42.3% (inactive). In addition, the growth is 75.9% (inactive) in the test with SK-OV-3 ovarian; 81.6% (inactive) in the test on IGROV1 ovarian; 83.1% (inactive) with OVCAR-3 ovarian; 115% (inactive) with HS 578T breast; 34.9% (inactive) in the test on NCI/ADR-RES ovarian; 33.2% (inactive) in the test with T-47D breast. In addition, the growth in the test on BT-549 breast is 44.8% (inactive); in the test on MDA-MB-435 melanoma it was 51.4% (inactive); in the test with SW-620 colon it was 84.7% (inactive); in the test on MCF7 breast, 46.3% (inactive); in the test with HCT-116 colon it was 39.4% (inactive); in the test on HCC-2998 colon, 76.1% (inactive). For the same molecule, the growth in the test on KM12 colon is 65.6% (inactive).
With `Cc1cc(Br)c([N+](=O)[O-])cc1[N+](=O)[O-]`, the growth was 71.1% (inactive) with MOLT-4 leukemia; 40.4% (inactive) in the test on SR leukemia; 120% (inactive) in the test on RPMI-8226 leukemia; 94.9% (inactive) in the test with OVCAR-8 ovarian; 107% (inactive) in the test on OVCAR-5 ovarian; 113% (inactive) in the test on OVCAR-4 ovarian. In addition, the growth in the test on SK-OV-3 ovarian was 104% (inactive); in the test on IGROV1 ovarian, 110% (inactive); with OVCAR-3 ovarian it was 103% (inactive); in the test on HS 578T breast it was 105% (inactive); in the test on NCI/ADR-RES ovarian, 94.4% (inactive); in the test with T-47D breast it was 85.7% (inactive). The growth in the test with BT-549 breast was 106% (inactive); in the test on MDA-MB-435 melanoma, 96.3% (inactive); in the test on SW-620 colon it was 23% (inactive); with MCF7 breast, 91% (inactive); in the test with HCT-116 colon, 20.5% (inactive); with HCC-2998 colon it was 111% (inactive). Moreover, the growth in the test with KM12 colon is 91.8% (inactive).
